Results reported in PubChem BioAssay (NCATS).
Results filed as inconclusive are left out. Active and inactive are the calls of the source. Unless noted, calls follow the shape of the dose curve; as a rule, active = well fitted curve in the direction sought with a large enough effect; inconclusive = small, poorly fitted or top-dose-only effect, or another doubt; inactive = no such curve, though single readings can be large; an effect the other way counts as inactive or inconclusive.

Assays:
[1] = Validation screen for small molecules that induce DNA re-replication in MCF 10A normal breast cells (AID 463097); also: nearly all actives have a fitted effect of over 60% in size; also: potency is read from the fitted curve at half-maximal effect
In short: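 Image-based qHTS: normal breast cells are incubated with compound for 48 hr, stained with Hoechst, and scanned for total nuclear fluorescence. Compounds raising the fraction of nuclei with elevated DNA content count as re-replication inducers.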

[2] = target: Ubiquitin carboxyl-terminal hydrolase 2 (Homo sapiens) (UniProt O75604); test: qHTS Validation Assay for Inhibitors of Ubiquitin-specific Protease USP2a Using CHOP2 as the Reporter (AID 463106); also: potency is read from the fitted curve at half-maximal effect
Ubiquitin carboxyl-terminal hydrolase 2 (Homo sapiens), sequence (O75604 whole entry, looked up): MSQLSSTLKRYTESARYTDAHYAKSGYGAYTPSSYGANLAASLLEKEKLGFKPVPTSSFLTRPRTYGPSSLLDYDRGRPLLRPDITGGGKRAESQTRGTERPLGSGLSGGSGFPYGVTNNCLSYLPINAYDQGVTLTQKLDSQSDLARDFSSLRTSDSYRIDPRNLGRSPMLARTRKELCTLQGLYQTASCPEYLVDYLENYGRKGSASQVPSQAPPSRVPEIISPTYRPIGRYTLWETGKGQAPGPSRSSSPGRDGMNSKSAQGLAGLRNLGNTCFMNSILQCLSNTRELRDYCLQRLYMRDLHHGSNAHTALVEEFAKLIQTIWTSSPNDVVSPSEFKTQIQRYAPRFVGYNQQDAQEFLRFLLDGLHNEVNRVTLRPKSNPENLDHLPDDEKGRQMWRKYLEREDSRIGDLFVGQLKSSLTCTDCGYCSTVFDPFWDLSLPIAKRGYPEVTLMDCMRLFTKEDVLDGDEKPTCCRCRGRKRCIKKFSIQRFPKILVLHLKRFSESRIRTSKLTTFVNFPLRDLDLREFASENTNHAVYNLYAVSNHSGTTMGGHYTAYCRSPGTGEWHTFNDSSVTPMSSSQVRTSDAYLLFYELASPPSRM
In short: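 Readout was coupled fluorescence (Ex 485/Em 531 nm), read 60 min after adding 25 nM final Ub-CHOP2 and 25 nM reporter substrate. Beforehand, 10 nM final USP2 core had 30 min at RT with compound in pH 8.0 buffer. Curves were fitted after normalization to NEM and flagged for artifacts using time-zero reads.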

[3] = target: DNA polymerase III PolC-type (Bacillus subtilis (strain 168)) (UniProt P13267); test: qHTS Validation Assay for the Inhibitors of DNA Replication in Gram-Positive Bacteria (AID 485295); also: potency is read from the fitted curve at half-maximal effect
DNA polymerase III PolC-type (Bacillus subtilis (strain 168)), sequence (P13267 whole entry, looked up): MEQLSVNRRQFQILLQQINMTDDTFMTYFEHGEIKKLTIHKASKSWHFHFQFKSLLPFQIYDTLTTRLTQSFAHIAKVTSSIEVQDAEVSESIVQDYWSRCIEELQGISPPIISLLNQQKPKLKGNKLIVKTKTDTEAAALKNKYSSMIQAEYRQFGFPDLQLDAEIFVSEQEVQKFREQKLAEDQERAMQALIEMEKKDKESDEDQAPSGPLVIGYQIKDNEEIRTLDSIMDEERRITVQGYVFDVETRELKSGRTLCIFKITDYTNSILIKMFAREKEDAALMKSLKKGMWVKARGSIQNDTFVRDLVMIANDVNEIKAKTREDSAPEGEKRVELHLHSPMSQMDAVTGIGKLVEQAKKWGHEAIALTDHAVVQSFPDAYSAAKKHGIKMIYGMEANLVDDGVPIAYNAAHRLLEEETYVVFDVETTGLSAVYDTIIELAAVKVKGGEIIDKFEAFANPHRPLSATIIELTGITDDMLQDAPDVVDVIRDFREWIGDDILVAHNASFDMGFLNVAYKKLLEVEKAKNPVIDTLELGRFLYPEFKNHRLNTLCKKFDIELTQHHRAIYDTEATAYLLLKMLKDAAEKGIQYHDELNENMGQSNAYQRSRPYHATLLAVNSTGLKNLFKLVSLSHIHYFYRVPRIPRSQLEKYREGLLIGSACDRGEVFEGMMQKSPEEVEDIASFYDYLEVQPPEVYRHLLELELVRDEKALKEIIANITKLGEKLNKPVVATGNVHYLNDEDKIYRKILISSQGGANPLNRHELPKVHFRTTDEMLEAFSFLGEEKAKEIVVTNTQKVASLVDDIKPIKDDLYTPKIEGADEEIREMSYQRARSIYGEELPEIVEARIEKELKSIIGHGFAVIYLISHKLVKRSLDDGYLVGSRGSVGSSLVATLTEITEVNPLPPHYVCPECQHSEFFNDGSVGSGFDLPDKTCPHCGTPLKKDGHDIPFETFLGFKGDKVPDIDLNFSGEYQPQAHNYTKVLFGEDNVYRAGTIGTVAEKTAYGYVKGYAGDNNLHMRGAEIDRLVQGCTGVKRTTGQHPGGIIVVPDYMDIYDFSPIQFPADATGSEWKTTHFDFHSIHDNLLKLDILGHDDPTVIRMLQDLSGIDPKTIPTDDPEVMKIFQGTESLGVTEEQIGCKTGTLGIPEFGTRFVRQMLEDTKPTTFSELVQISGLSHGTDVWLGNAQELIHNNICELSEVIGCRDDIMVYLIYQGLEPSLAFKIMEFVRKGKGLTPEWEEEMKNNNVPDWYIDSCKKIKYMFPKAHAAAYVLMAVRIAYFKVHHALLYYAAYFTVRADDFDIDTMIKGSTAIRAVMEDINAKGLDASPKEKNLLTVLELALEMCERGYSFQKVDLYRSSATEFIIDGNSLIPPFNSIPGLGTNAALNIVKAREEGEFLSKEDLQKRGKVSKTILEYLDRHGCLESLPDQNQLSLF
In short: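 First, compound is mixed with the reconstituted replication complex and held at room temperature. Next, circular single-stranded M13Gori with nucleotides starts synthesis. Finally, PicoGreen in EDTA halts the reaction and stains double-stranded product for fluorescence reading.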

[4] = target: Tumor susceptibility gene 101 protein (Homo sapiens) (UniProt Q99816); test: qHTS Validation Assay for Iinhibitors of HIV-1 Budding by Blocking the Interaction of PTAP/TSG101 (AID 485342; calls by dose curve)
Tumor susceptibility gene 101 protein (Homo sapiens), sequence (Q99816 whole entry, looked up, the tested form may be a part): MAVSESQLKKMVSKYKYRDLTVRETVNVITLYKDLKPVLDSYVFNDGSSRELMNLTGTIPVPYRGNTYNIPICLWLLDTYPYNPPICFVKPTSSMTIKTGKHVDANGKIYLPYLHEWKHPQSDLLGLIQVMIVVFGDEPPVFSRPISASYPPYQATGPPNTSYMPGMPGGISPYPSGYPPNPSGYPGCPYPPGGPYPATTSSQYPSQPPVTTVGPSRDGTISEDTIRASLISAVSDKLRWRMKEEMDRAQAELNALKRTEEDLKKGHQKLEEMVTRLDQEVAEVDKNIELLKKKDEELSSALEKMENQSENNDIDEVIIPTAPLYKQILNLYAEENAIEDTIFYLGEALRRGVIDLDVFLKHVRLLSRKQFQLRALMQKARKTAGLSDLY
In short: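 Binding of a FITC-tagged PTAP-motif peptide (50 nM) to the Tsg101 binding domain (10 uM) is monitored by fluorescence polarization. Compounds are pin-delivered before peptide addition, and incubation runs 20 min at room temperature.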

[5] = target: Beta-2 adrenergic receptor (Homo sapiens) (UniProt P07550); test: qHTS validation assay of beta-arrestin-biased ligands of beta2-adrenergic receptor (AID 485366)
Beta-2 adrenergic receptor (Homo sapiens), sequence (P07550 whole entry, looked up): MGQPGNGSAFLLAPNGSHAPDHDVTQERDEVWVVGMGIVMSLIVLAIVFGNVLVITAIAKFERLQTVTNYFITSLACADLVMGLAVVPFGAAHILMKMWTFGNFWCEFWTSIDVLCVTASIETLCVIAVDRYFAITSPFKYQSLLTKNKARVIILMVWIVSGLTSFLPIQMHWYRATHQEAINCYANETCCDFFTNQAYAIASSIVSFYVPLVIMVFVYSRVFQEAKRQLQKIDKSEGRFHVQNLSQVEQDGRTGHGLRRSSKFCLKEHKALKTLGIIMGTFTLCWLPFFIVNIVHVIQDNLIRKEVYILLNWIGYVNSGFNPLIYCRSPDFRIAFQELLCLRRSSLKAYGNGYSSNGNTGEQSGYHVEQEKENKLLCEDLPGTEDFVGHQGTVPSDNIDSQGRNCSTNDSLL
In short: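 Agonist activity is measured as luciferase luminescence downstream of beta-arrestin recruitment to recombinant beta2-AR in Tango cells. Exposure lasts 18 hr at 37 degrees C, and curves are categorized by r2, response size and activity.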

[6] = target: ATP-dependent 6-phosphofructokinase (Trypanosoma brucei brucei) (UniProt O15648); test: qHTS Validation Assay to Find Inhibitors of T. brucei phosphofructokinase (AID 485368); conditions: T. brucei PFK enzyme assay, qHTS 7-point titration; at 57.5 µM (top of the series)
ATP-dependent 6-phosphofructokinase (Trypanosoma brucei brucei), sequence (O15648 whole entry, looked up): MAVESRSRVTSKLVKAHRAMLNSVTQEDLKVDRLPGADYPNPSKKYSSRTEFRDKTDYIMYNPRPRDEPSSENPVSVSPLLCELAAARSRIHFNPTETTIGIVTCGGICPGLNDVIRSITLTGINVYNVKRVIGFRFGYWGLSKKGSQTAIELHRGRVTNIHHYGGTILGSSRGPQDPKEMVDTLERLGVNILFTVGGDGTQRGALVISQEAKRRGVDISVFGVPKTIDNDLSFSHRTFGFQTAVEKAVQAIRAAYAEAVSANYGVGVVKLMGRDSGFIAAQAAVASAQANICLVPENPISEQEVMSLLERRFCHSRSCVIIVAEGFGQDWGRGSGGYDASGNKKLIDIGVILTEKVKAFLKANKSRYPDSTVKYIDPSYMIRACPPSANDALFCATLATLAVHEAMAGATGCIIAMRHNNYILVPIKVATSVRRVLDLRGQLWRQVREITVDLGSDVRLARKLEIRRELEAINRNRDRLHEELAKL
In short: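 Inhibition derived from concentration-response curves of luminescence, ranked by r2, response size and curve class; the underlying reaction used 1.25 nM PFK, 0.1 mM ATP and 0.5 mM F6P, 45 min, room temperature.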

[7] = Quantitative high throughput screen for delayed death inhibitors of the malarial parasite plastid, 96 hour incubation (AID 488745); also: nearly all actives have a fitted effect of over 70% in size; also: potency is read from the fitted curve at half-maximal effect
In short: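 Decreased firefly luciferase luminescence indicates inhibited growth of reporter-integrated P. falciparum after two generations (96 h, 37 C, 5% CO2). Infected erythrocytes at 0.1% parasitemia, 2% hematocrit, in Albumax-supplemented RPMI 1640.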

[8] = Quantitative high throughput screen for delayed death inhibitors of the malarial parasite plastid, 48 hour incubation (AID 488752); also: nearly all actives have a fitted effect of over 65% in size; also: potency is read from the fitted curve at half-maximal effect
In short: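 One-generation (48 h) growth assay: a decrease in luciferase signal from an integrated reporter in P. falciparum-infected red cells (0.1% parasitemia, 2% hematocrit) after compound exposure at 37 C indicates parasite inhibition.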

[9] = target: Thioredoxin reductase 1, cytoplasmic (Rattus norvegicus) (UniProt O89049); test: qHTS Assay for Substrates of Mammalian Selenoprotein Thioredoxin Reductase 1 (TrxR1) (AID 488772);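 also: a drop in NADPH fluorescence below the no-compound background marks a TrxR1 substrate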
Thioredoxin reductase 1, cytoplasmic (Rattus norvegicus), sequence (O89049 whole entry, looked up): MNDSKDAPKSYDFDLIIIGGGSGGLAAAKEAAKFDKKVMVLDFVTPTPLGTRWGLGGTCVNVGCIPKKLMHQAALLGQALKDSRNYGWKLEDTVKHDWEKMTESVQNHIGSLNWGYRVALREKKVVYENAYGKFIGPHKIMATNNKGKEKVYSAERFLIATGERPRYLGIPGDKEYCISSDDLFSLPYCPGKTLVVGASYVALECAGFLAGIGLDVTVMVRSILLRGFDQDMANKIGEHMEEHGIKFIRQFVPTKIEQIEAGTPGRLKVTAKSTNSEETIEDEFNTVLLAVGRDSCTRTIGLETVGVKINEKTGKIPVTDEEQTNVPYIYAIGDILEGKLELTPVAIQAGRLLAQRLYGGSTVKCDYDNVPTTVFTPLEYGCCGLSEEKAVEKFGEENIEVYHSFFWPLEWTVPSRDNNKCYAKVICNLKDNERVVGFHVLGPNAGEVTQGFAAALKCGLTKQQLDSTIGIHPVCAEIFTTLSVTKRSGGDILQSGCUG
In short: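 In this dual-purpose format, potential substrates are identified from the first fluorescence read after selenite addition, not from the 8-minute delta. Rat enzyme is preincubated with NADPH and then with compound at ~22 deg C.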

[10] = qHTS Validation Assay to Find Inhibitors of Chronic Active B-Cell Receptor Signaling (AID 485345; active = well fitted curve in the direction sought with a large enough effect in the main read-out, with a control signal flat, not every such curve was filed as active)
In short: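 Read-out: ratio of filter-corrected green (IkappaBalpha fusion) to red (native) luciferase signal in doxycycline-induced TMD8 cells after 4 h at 37C. Titration spanned 46 uM–3 nM; Data were normalised to basal cells and 10 uM MG-132 wells.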

Measured: Potency

CS(=N)(=O)CC[C@H](N)C(=O)O (some centres not stated)
not listed: [10]
inactive: all other assays above

S=C(NC1CCCCC1)N1CCC(c2cnc[nH]2)CC1
not listed: [2] | [10]
inactive: all other assays above

CCCN(CCC)[C@@H]1CCc2ccc(O)cc2C1
not listed: [10]
inactive: all other assays above

O=C(Cc1ccc(Cl)c(Cl)c1)N1CCCCC1CN1CCCC1 (configuration not stated)
inactive: [1] | [3] | [4] | [5] | [6] | [9]

NC(=NCCC[C@H](N)C(=O)O)N[N+](=O)[O-]
not listed: [7] | [10]
inactive: all other assays above

Clc1ccc(C(c2ccc(Cl)cc2)n2cc[n+](CC(OCc3ccc(Cl)cc3Cl)c3ccc(Cl)cc3Cl)c2)cc1 (configuration not stated)
active: [1] 11.2 µM | [2] 13.1 µM

O=C(O)[C@@H]1CCN1
not listed: [2] | [10]
inactive: all other assays above

Oc1ccc2c3c1O[C@H]1c4[nH]c5c(c4C[C@@]4(O)[C@@H](C2)N(CC2CC2)CC[C@]314)C[C@@]1(O)[C@H]2Cc3ccc(O)c4c3[C@@]1(CCN2CC1CC1)[C@H]5O4
active: [7] 2.08 µM
not listed: [2] | [8]
inactive: all other assays above

C[C@@H](N)Cc1cnc[nH]1
not listed: [10]
inactive: all other assays above

NC(CP(=O)(O)O)C(=O)O (configuration not stated)
not listed: [2] | [10]
inactive: all other assays above

c1ccc2sc(C3(N4CCCCC4)CCCCC3)cc2c1
inactive: [1] | [2] | [3] | [4] | [5] | [9]

CCCCc1ccc(C(=O)O)nc1
not listed: [2] | [10]
inactive: all other assays above

C[N+]1(C)C2CCC1CC(OC(=O)C(CO)c1ccccc1)C2 (configuration not stated)
not listed: [2] | [10]
inactive: all other assays above

NCCc1c[nH]c2ccc(O)cc12
not listed: [10]
inactive: all other assays above

NC(CCP(=O)(O)O)C(=O)O (configuration not stated)
not listed: [2]
inactive: all other assays above

COc1cc(C(O)CN)ccc1O (configuration not stated)
not listed: [2] | [10]
inactive: all other assays above

NCCc1c[nH]c2ccccc12
not listed: [6]
inactive: all other assays above

CNCCc1c[nH]c2ccc(O)cc12
not listed: [2] | [7] | [10]
inactive: all other assays above

CCCN1CCO[C@@H]2c3cc(O)ccc3OC[C@H]21
not listed: [2] | [10]
inactive: all other assays above

C#CCOC(=O)C1=CCCN(C)C1
not listed: [6] | [10]
inactive: all other assays above

Cn1cnc(CCN)c1
not listed: [6] | [10]
inactive: all other assays above

O=C(O)CC[N+](=O)[O-]
not listed: [10]
inactive: all other assays above

NC1CC1c1ccccc1 (configuration not stated)
not listed: [2] | [10]
inactive: all other assays above

C[C@@H]1O[C@H](C[N+](C)(C)C)C[C@H]1O
not listed: [2]
inactive: all other assays above

O=C(O)Cc1cnc[nH]1
not listed: [2] | [10]
inactive: all other assays above

CCCN1CCC[C@H](c2cccc(O)c2)C1
not listed: [2] | [10]
inactive: all other assays above

C=CCN1CC[C@]23CCCCC2[C@H]1Cc1ccc(O)cc13 (some centres not stated)
not listed: [6] | [10]
inactive: all other assays above

CCCN(CCC)C1CCc2ccc(O)cc2C1 (configuration not stated)
not listed: [6] | [8] | [9]
inactive: all other assays above

Clc1cnc(Oc2ccc(Oc3ncc(Cl)cc3Cl)cc2)c(Cl)c1
not listed: [2] | [10]
inactive: all other assays above

COC(=O)[C@@H](N)CCCN=C(N)N[N+](=O)[O-]
inactive: [3] | [4] | [5] | [6] | [9]

C[C@]12CCC3C(CC[C@H]4C[C@H](O)CC[C@]34C)C1CC[C@@H]2C(=O)CO (some centres not stated)
inactive: [1] | [3] | [4] | [5] | [6] | [9]

CN1C2CCC1CC(OC(=O)c1cc(Cl)cc(Cl)c1)C2 (configuration not stated)
inactive: [3] | [4] | [5] | [6] | [8]

NC(N)=NOCCC(N)C(=O)O (configuration not stated)
not listed: [2] | [6] | [10]
inactive: all other assays above

C/C=C(/C)C(=O)O[C@H]1C(C)=C2[C@H]([C@@H]1OC(=O)CCCCCCC)[C@@](C)(OC(C)=O)C[C@H](OC(=O)CCC)[C@@]1(O)[C@H]2OC(=O)[C@@]1(C)O
inactive: [4] | [5]

CNCCc1ccc(O)c(O)c1
inactive: [3] | [4] | [5] | [7] | [8] | [9]

NC(=O)CN1CC(O)CC1=O (configuration not stated)
not listed: [2] | [6] | [10]
inactive: all other assays above

CC(C)Oc1cccnc1N(C)C1CCN(Cc2ccccc2)CC1
inactive: [3] | [4] | [5] | [7] | [8] | [9]

Cc1nccc2c1[nH]c1ccccc12
not listed: [2] | [6] | [10]
inactive: all other assays above

CC1=NN=C(c2ccc(N)cc2)c2cc3c(cc2C1)OCO3
not listed: [2] | [6] | [10]
inactive: all other assays above

CC[C@@H]1C(=O)OC[C@@H]1Cc1cncn1C
inactive: [1] | [7] | [8]

CC[C@@H](C(N)=O)N1CCCC1=O
inactive: [3] | [4] | [5] | [6] | [9]

CCn1cc(C(=O)O)c(=O)c2cc3c(cc21)OCO3
inactive: [9]

COc1ccc2c(c[n+](C)c3c4cc5c(cc4ccc23)OCO5)c1OC
active: [3] 26.7 µM
inactive: [4] | [5] | [7] | [9]

CC[C@@]1(O)C(=O)OCc2c1cc1n(c2=O)Cc2cc3ccccc3nc2-1
active: [7] 1.47 µM | [8] 2.33 µM
inactive: [3] | [4] | [5] | [6] | [9]

O=C(N[C@H]1CN2CCC1CC2)c1ccc(Cl)cc1
inactive: [3] | [4] | [10] | [5] | [6] | [9]

C[N+](C)(C)CC(=O)O
inactive: [1] | [8]

Cc1c(C(=O)c2cccc3ccccc23)c2cccc3c2n1[C@H](CN1CCOCC1)CO3
inactive: [3] | [4] | [5] | [6] | [9]

CC(=O)[C@H]1CCC2C3CC[C@H]4C[C@H](O)CC[C@]4(C)C3CC[C@@]21C (some centres not stated)
inactive: [3] | [4] | [5] | [7] | [8] | [9]

c1ccc(CCCN2CCN(CCOC(c3ccccc3)c3ccccc3)CC2)cc1
inactive: [3] | [4] | [5] | [9]
active: [7] 2.08 µM

c1ccc(C2(c3ccccc3)CC2C2=NCCN2)cc1 (configuration not stated)
inactive: [3] | [4] | [5] | [6] | [9]

NC1CCc2cc(O)c(O)cc2C1 (configuration not stated)
not listed: [2] | [6] | [10]
inactive: all other assays above

CN[C@@H]1C[C@@H](c2ccc(Cl)c(Cl)c2)c2ccccc21
inactive: [3] | [4] | [5] | [9]

NCc1cc(=O)[nH]o1
not listed: [2] | [6] | [10]
inactive: all other assays above

CC(Cc1ccc(O)cc1)NCC(O)c1cc(O)cc(O)c1 (configuration not stated)
inactive: [1] | [3] | [4] | [7] | [8] | [9]

C[C@]12N[C@H](Cc3ccccc31)c1ccccc12
not listed: [2] | [6] | [10]
inactive: all other assays above

O=C1CCCN1CC#CCN1CCCC1
not listed: [2] | [6] | [10]
inactive: all other assays above

C[N+]1(C)C2CC(OC(=O)[C@H](CO)c3ccccc3)CC1C1OC12 (some centres not stated)
inactive: [6]

CC(C)NC(C)Cc1ccc(I)cc1 (configuration not stated)
inactive: [1] | [3] | [4] | [5] | [9]

CC(=O)NCCc1c[nH]c2ccccc12
not listed: [2] | [6] | [10]
inactive: all other assays above
